PubChem BioAssay (NCI)
This is part of a sample that, as a whole, favours compounds with a hit. Of some 79,000 tested, about 15% had one in any assay. Activity calls are given as the source filed them. No stated cut-off is given here; in the data, active means growth inhibition above about 70%; inactive means the rest.

What was measured:
[1] = NCI Yeast Anticancer Drug Screen. Data for the rad52 strain (AID 147);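 further: 0% = growth of vehicle-treated control cultures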; conditions: S. cerevisiae rad52 mutant growth inhibition, active compounds read high
Method in brief: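 Yeast strain carrying a DNA damage repair alteration was exposed to test compounds. Growth inhibition was measured relative to vehicle-treated controls.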

[2] = NCI Yeast Anticancer Drug Screen. Data for the wt1 strain (AID 149);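 further: 0% = growth of vehicle-treated wt1 cultures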; conditions: S. cerevisiae wt1 strain (SPY 50644) growth inhibition, active compounds read high
Method in brief: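 Readout: yeast growth inhibition, normalised to vehicle controls, in the wt1 strain exposed to test compounds.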

[3] = NCI Yeast Anticancer Drug Screen. Data for the rad50EPP+ strain (AID 151);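 further: 0% = growth of vehicle-treated control cultures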; conditions: S. cerevisiae rad50 mutant strain, active compounds read high
Method in brief: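 Yeast strain carrying rad50 alteration (rad50EPP+) exposed to compounds; growth inhibition measured relative to vehicle-treated controls.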

[4] = NCI Yeast Anticancer Drug Screen. Data for the rad50 strain (AID 155);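 further: 0% = growth of vehicle-only cultures of the same strain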; conditions: S. cerevisiae rad50 strain growth inhibition, active compounds read high
Method in brief: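 Compounds were tested on a yeast strain with an engineered DNA damage repair alteration; the reported value is growth inhibition normalised to vehicle treatment.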

[5] = NCI Yeast Anticancer Drug Screen. Data for the mec2-1 strain (AID 157); conditions: S. cerevisiae mec2-1 strain, active compounds read high
Method in brief: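 mec2-1 yeast strain, carrying an alteration in DNA damage repair or cell cycle control, was exposed to compounds; growth inhibition was measured relative to vehicle-treated controls.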

[6] = NCI Yeast Anticancer Drug Screen. Data for the rad14 strain (AID 159);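 further: 0% = growth of vehicle-treated control cultures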; conditions: S. cerevisiae rad14 strain growth inhibition, active compounds read high
Method in brief: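 Compound-treated yeast with a defined DNA-repair lesion; growth inhibition normalised to vehicle-treated cultures.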

[7] = NCI Yeast Anticancer Drug Screen. Data for the sgs1 mgt1 strain (AID 161);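 further: 0% = growth of cultures given vehicle only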; conditions: S. cerevisiae sgs1 mgt1 strain, active compounds read high
Method in brief: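 This yeast growth screen uses a strain with defined DNA-repair lesions; compound-treated growth is compared with vehicle-treated growth.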

[8] = NCI Yeast Anticancer Drug Screen. Data for the CLN2oe strain (AID 163);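 further: 0% = growth of vehicle-only control cultures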; conditions: S. cerevisiae CLN2oe strain, active compounds read high
Method in brief: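 Yeast cells carrying a defined cell-cycle control alteration were exposed to test compounds. Growth inhibition was scored against vehicle-treated control cultures.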

[9] = NCI Yeast Anticancer Drug Screen. Data for the cln2 rad14 strain (AID 165);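 further: 0% = growth equal to vehicle treated cultures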; conditions: S. cerevisiae cln2 rad14 strain, active compounds read high
Method in brief: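 Yeast carrying cln2 and rad14 alterations (cell cycle control and DNA damage repair) were exposed to compounds. Growth inhibition was measured against vehicle-treated controls.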

[10] = NCI Yeast Anticancer Drug Screen. Data for the bub3 strain (AID 167); conditions: S. cerevisiae bub3 mutant strain, active compounds read high
Method in brief: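 Growth of a checkpoint-deficient yeast mutant is measured after compound exposure. Values represent inhibition relative to vehicle.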

[11] = NCI Yeast Anticancer Drug Screen. Data for the wt2 strain (AID 169);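 further: 0% = growth of vehicle-treated yeast cultures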; conditions: S. cerevisiae wt2 strain growth inhibition, active compounds read high
Method in brief: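 Yeast cells were exposed to test compounds, and growth inhibition was measured relative to vehicle-treated controls.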

[12] = NCI Yeast Anticancer Drug Screen. Data for the sgs1 strain (AID 173);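 further: 0% = growth of vehicle-only control cultures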; conditions: S. cerevisiae sgs1 mutant, active compounds read high
Method in brief: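 Yeast mutant strains carrying defined defects in DNA damage repair or cell cycle control were exposed to test compounds. Growth inhibition was scored against vehicle-treated controls.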

[13] = NCI Yeast Anticancer Drug Screen. Data for the mlh1 rad18 strain (AID 175); conditions: S. cerevisiae mlh1 rad18 strain growth inhibition, active compounds read high
Method in brief: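 Growth inhibition of the yeast strain was measured after compound exposure and expressed relative to vehicle-treated controls. The strain carries defined defects in DNA damage repair.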

[14] = NCI Yeast Anticancer Drug Screen. Data for the rad18 strain (AID 177); conditions: S. cerevisiae rad18 mutant growth inhibition, active compounds read high
Method in brief: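 Yeast carrying a defined DNA damage repair alteration were exposed to compounds. Growth inhibition was expressed relative to vehicle-treated controls.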

[15] = NCI Yeast Anticancer Drug Screen. Data for the mlh1 strain (AID 171);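 further: 0% = growth of vehicle-treated control cultures of the same strain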; conditions: S. cerevisiae mlh1 strain growth inhibition, active compounds read high
Method in brief: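 Yeast carrying a defined genetic alteration in DNA damage repair or cell cycle control were exposed to test compounds. Growth inhibition was measured relative to vehicle-treated controls.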

[16] = at 5.0 µM (retest, dose inferred, filed as 0.5)
[17] = at 50.0 µM (retest, dose inferred, filed as 5.0)

Measured: growth inhibition

CCCCCCCCCCCCCC(=O)OC(C)CCC1CCCO1 (stereo unspecified)
active: [9]; [16] 81%
inactive: [1]; at 1.2 µM -2% | [1]; at 3.7 µM 0% | [1]; at 11.0 µM 2% | [1]; at 33.0 µM 1% | [1]; at 100.0 µM -8% | [2]; at 1.2 µM -3% | [2]; at 3.7 µM -2% | [2]; at 11.0 µM -1% | [2]; at 33.0 µM -1% | [2]; at 100.0 µM -3% | [3]; at 1.2 µM 2% | [3]; at 3.7 µM 2% | [3]; at 11.0 µM -2% | [3]; at 33.0 µM -4% | [3]; at 100.0 µM -6% | [4]; at 1.2 µM 1% | [4]; at 3.7 µM 0% | [4]; [16] 3% | [4]; at 11.0 µM 0% | [4]; at 33.0 µM -7% | [4]; [17] 15% | [4]; at 50.0 µM 19.4% | [4]; at 100.0 µM -4% | [5]; at 1.2 µM 0% | [5]; at 3.7 µM -1% | [5]; [16] 13% | [5]; at 11.0 µM -6% | [5]; at 33.0 µM 1% | [5]; [17] 5% | [5]; at 50.0 µM 23.5% | [5]; at 100.0 µM -1% | [6]; at 1.2 µM -2% | [6]; at 3.7 µM -6% | [6]; at 11.0 µM 0% | [6]; at 33.0 µM 3% | [6]; at 100.0 µM -4% | [7]; [16] 3% | [7]; [17] 25% | [7]; at 50.0 µM 13.2% | [8]; at 1.2 µM 1% | [8]; at 3.7 µM 2% | [8]; at 11.0 µM 2% | [8]; at 33.0 µM 4% | [8]; at 100.0 µM 14% | [9]; [17] 39% | [9]; at 50.0 µM 37.1% | [10]; at 1.2 µM 1% | [10]; at 3.7 µM -1% | [10]; [16] 31% | [10]; at 11.0 µM -1% | [10]; at 33.0 µM -1% | [10]; [17] 1% | [10]; at 50.0 µM 34.6% | [10]; at 100.0 µM -1% | [11]; at 1.2 µM -3% | [11]; at 3.7 µM -3% | [11]; at 11.0 µM -2% | [11]; at 33.0 µM -3% | [11]; at 100.0 µM -6% | [12]; at 1.2 µM -1% | [12]; at 3.7 µM 1% | [12]; at 11.0 µM 1% | [12]; at 33.0 µM 3% | [12]; at 100.0 µM 1% | [13]; [16] -2% | [13]; [17] 37% | [13]; at 50.0 µM 20.8% | [14]; at 1.2 µM 0% | [14]; at 3.7 µM 1% | [14]; at 11.0 µM -3% | [14]; at 33.0 µM -4% | [14]; at 100.0 µM -5%

CC(=O)Oc1ccc(C(=O)c2ccccc2)c(O)c1
inactive: [1]; at 1.2 µM -7% | [1]; at 3.7 µM -10% | [1]; at 11.0 µM 2% | [1]; at 33.0 µM 28% | [2]; at 1.2 µM -2% | [2]; at 3.7 µM -1% | [2]; at 11.0 µM -4% | [2]; at 33.0 µM 10% | [3]; at 1.2 µM 14% | [3]; at 3.7 µM 20% | [3]; at 11.0 µM 19% | [3]; at 33.0 µM 47% | [4]; at 1.2 µM -4% | [4]; at 3.7 µM 1% | [4]; [16] 60% | [4]; at 11.0 µM -2% | [4]; at 33.0 µM 32% | [5]; at 1.2 µM -31% | [5]; at 3.7 µM -5% | [5]; [16] 64% | [5]; at 11.0 µM 2% | [5]; at 33.0 µM 26% | [5]; at 50.0 µM 50% | [6]; at 1.2 µM -24% | [6]; at 3.7 µM -20% | [6]; at 11.0 µM -19% | [6]; at 33.0 µM 21% | [7]; [16] -18% | [8]; at 1.2 µM -7% | [8]; at 3.7 µM -9% | [8]; at 11.0 µM -10% | [8]; at 33.0 µM 12% | [9]; [16] 27% | [9]; at 50.0 µM 58.9% | [10]; at 1.2 µM -36% | [10]; at 3.7 µM -38% | [10]; [16] 5% | [10]; at 11.0 µM -58% | [10]; at 33.0 µM -25% | [11]; at 1.2 µM -3% | [11]; at 3.7 µM 7% | [11]; at 11.0 µM 7% | [11]; at 33.0 µM 21% | [15]; at 1.2 µM -2% | [15]; at 3.7 µM -1% | [15]; at 11.0 µM 0% | [15]; at 33.0 µM 36% | [12]; at 1.2 µM 6% | [12]; at 3.7 µM 10% | [12]; at 11.0 µM 13% | [12]; at 33.0 µM 46% | [13]; [16] 50% | [13]; at 50.0 µM 61.8% | [14]; at 1.2 µM 0% | [14]; at 3.7 µM 13% | [14]; at 11.0 µM 17% | [14]; at 33.0 µM 39%
active: [1]; at 100.0 µM 96% | [2]; at 100.0 µM 96% | [3]; at 100.0 µM 85% | [4]; [17] 95% | [4]; at 50.0 µM 70.2% | [4]; at 100.0 µM 96% | [5]; [17] 99% | [5]; at 100.0 µM 96% | [6]; at 100.0 µM 92% | [7]; [17] 88% | [7]; at 50.0 µM 74.5% | [8]; at 100.0 µM 96% | [9]; [17] 82% | [10]; [17] 88% | [10]; at 50.0 µM 74% | [10]; at 100.0 µM 95% | [11]; at 100.0 µM 94% | [15]; at 100.0 µM 96% | [12]; at 100.0 µM 96% | [13]; [17] 98% | [14]; at 100.0 µM 97%
